Laboratory results published in PubChem BioAssay AID1259374 (The Scripps Research Institute Molecular Screening Center, 2018).
The campaign covered roughly 650,000 compounds. About 5,900 (0.91%) were called active. The entries come from a sample that favours actives as a whole. Values without a mark were called inactive. Cut-off read from the data, not from the text of the source: active = inhibition above about 50%; inactive = the rest.

These molecules were tested against Microphthalmia-associated transcription factor (Homo sapiens) (UniProt O75030) (assay: MITF inhibitors, primary screen, biochemical, AlphaScreen, human (AID 1259374;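 note: 0% = vehicle wells with protein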)). Details: AlphaScreen MITF homodimerization, bead proximity signal; at 2.6 µM; stronger effect = higher value.
Chain of Microphthalmia-associated transcription factor (Homo sapiens) (O75030 whole entry, looked up): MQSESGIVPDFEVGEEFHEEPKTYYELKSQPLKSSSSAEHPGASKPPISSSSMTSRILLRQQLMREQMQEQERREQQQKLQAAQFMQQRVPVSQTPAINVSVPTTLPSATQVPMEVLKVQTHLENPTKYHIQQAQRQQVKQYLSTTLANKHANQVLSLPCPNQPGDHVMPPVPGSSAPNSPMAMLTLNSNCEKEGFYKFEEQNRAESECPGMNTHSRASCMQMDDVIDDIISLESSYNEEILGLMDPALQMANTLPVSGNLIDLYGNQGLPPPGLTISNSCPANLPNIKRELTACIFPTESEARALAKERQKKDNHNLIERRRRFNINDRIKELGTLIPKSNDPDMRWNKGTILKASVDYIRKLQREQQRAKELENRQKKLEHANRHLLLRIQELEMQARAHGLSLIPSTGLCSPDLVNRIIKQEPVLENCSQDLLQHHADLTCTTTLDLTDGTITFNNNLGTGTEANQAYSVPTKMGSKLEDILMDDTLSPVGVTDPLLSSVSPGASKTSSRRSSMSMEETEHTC

SMILES | inhibition
O=C(C1CCN(Cc2nc3ccccc3[nH]2)CC1)N1CCN(c2ccc(Cl)nn2)CC1 | -4.97%
Cn1ccnc1SCc1cc(=O)c(OC(=O)c2ccccc2I)co1 | -3.29%
O=C(O)CNC(=O)/C(=C/c1ccc2c(c1)OCO2)NC(=O)c1cccc(Br)c1 | -6.12%
CNc1ccccc1C(=O)OCc1ccc([N+](=O)[O-])cc1Cl | 12.5%
CC(C)CO/N=C1\C[C@@H](O)[C@@H](O)[C@@H]2[C@@H]3C(=O)N([C@@H](C)c4ccccc4)C(=O)[C@@H]3CC[C@@H]12 | 114% (active)
COc1ccc(CN2CCC3(CC2)CC3C(=O)NCc2ccccc2C(F)(F)F)cc1O (stereo unspecified) | 0.47%
Cc1cc2nc(N3CCCN(Cc4cccnc4)CC3)nc(C)c2cc1C | 6.51%
CCOC(=O)CSc1nc2ccc(Cl)cc2n2cnnc12 | -5.55%
COc1cc(OC)c(OC)cc1CN1CCN(Cc2ccc3c(c2)OCO3)CC1 | 49.8%
COc1cc(N2CCOCC2)ccc1Nc1cc(Nc2ccccc2C(N)=O)ccn1 | 21.1%
Cc1ccc(-c2nn3c(C)nnc3s2)cc1NC(=O)COc1ccc(Cl)cc1C | -9.16%
CN(C)CCN1C(=O)C(=O)/C(=C(\O)c2ccc(S(=O)(=O)N(C)C)cc2)C1c1ccc(C(C)(C)C)cc1 (stereo unspecified) | 13.9%
Cc1ccc2nc(CN3CCN(C=O)CC3)nc(N3CCSCC3)c2c1 | -5.97%
CC1CN(Cc2ccc3ccccc3c2)CC(C)O1 (stereo unspecified) | 1.44%
Cc1n[nH]c(=O)nc1N/N=C/c1cccs1 | 86.2% (active)
CCCCC(=O)Nc1nc(-c2ccc(I)cc2)cs1 | -1.42%
COc1ccc(N(CC(=O)N2CCN(C)CC2)S(C)(=O)=O)cc1 | 13.7%
CCNc1cc(NCCO)c2noc3c2c1C(=O)c1ccccc1-3 | 27.5%
COc1ccc(C(=O)N/N=C/c2ccc(O)c3ncccc23)cc1 | 100% (active)
C/C(=N\NC(=O)C(O)c1ccccc1)c1ccc2c(c1)CCCC2 (stereo unspecified) | -5.38%
OCCN1CCN(C(c2ccc(F)cc2)c2ccc3cccnc3c2O)CC1 (stereo unspecified) | 50.6% (active)

SMILES | inhibition
O=C(c1ccc2c(c1)OCO2)N1CCCCC1c1nc2ccccc2[nH]1 (stereo unspecified) | 10.6%
CSc1ncc(/C=C2/C(=O)NC(=O)N(c3ccccc3)C2=O)cn1 | 0.31%
CCCn1c(SCC(=O)Nc2ccc(C(C)=O)cc2)n[nH]c1=O | -6.45%
COc1ccc2nc(N3CCN(CCNC(=O)c4ccco4)CC3)sc2c1 | -9.88%
CC1CCN(C(=O)CSc2nc3c(c(=O)n2CCc2ccccc2)SCC3)CC1 | -10.8%
Cn1c(-c2ccc(F)cc2)cnc1NCc1cccnc1 | 72.7% (active)
CC(Nc1ccc(-c2cccc(C=O)c2)cn1)c1ccc(F)cc1 (stereo unspecified) | 7.6%
Clc1cc(Cl)c(OCCOc2ccccc2)c(/C=N/n2cnnc2)c1 | -17.6%
COc1ccc(NC2c3cccc4cccc(c34)C2NS(=O)(=O)c2ccccc2)cc1 (stereo unspecified) | 23.3%
CCOC(=O)c1sc(NC(=O)C(C)Sc2nnc(CNC(=O)c3ccc(Cl)cc3Cl)n2C)c(C(=O)OCC)c1C (stereo unspecified) | -5.12%
COC(=O)C1=C(O)/C(=C\c2ccccc2C(F)(F)F)N=C1C | 1.73%
Cc1cc(C)c(S(=O)(=O)N(C)CCO)cc1N(C)S(=O)(=O)c1ccc(Cl)cc1 | -12%
Cc1cccc(CNc2ncnc3sc(C(=O)N(C)C4CCOC4)c(C)c23)n1 (stereo unspecified) | -1.76%
O=C(CCS(=O)(=O)c1cccc2nonc12)N1CCCC1 | 11.4%
COc1cc(/C=C2/NC(=O)N(c3ccccc3)C2=O)cc(OC)c1O | -14.5%
COc1cccc(-c2nc3cnccn3c2NC(C)(C)C)c1OC | -9.88%
Cc1cc2c(cc3c(=O)n(CC(=O)N4CCCCCC4)nc(C)n32)s1 | 19.7%
Cc1c2c(c(O)c3c(O)cccc13)C(=O)OC2[C@@H]1C(N(C)C)C(O)=C(C(N)=O)C(=O)[C@H]1O (stereo partly specified) | 108% (active)
COc1cccc(CN2CCN(Cc3ccc(SC)cc3)CC2)c1OC | 41%
COc1cccc(OC)c1C(=O)N1CCN(Cc2cccnc2)CC1 | 79.5% (active)
COC(=O)C1=C(O)/C(=C\c2cccc(O)c2)N=C1C | 58% (active)

SMILES | inhibition
Cc1ccc(Nc2nc3nonc3nc2N2CCN(C(=O)c3ccccc3)CC2)cc1Cl | 2.8%
COc1ccccc1C1CN(Cc2ccc(NC(C)=O)s2)Cc2ccccc2O1 (stereo unspecified) | 1.08%
O=C(Nc1ccc(Cl)c(Cl)c1)C1C2C=CC3(O2)C1C(=O)N(Cc1cccs1)C3C(=O)NC1CCCCC1 (stereo unspecified) | 6.14%
O=C(CCC(=O)OCc1ccc(Cl)cc1)Nc1ccc([N+](=O)[O-])cc1 | 59.3% (active)
NC(=O)c1ccccc1NC(=O)CCl | 0.34%
CCOC(=O)C1CCCN(c2c(OCC)c(=O)c2=O)C1 (stereo unspecified) | -5.33%
O=C(O)CN1C(=O)/C(=C/c2cccc([N+](=O)[O-])c2)SC1=S | 4.75%
O=C(c1ccccc1F)N1CCN(C2CCCC2)CC1 | 29.8%
CC(C)n1cnc2c(NCc3cccc(C(F)(F)F)c3)nc(Nc3ccncn3)nc21 | 12.6%
COc1ccc(CN2CCN(S(=O)(=O)c3cc(Br)c(Br)s3)CC2)c(OC)c1OC | 19.2%
c1ccc(-c2ccccc2OCCNCCN2CCOCC2)cc1 | 58.3% (active)
C/C(=N\Nc1ccc(Cl)c(C(=O)O)c1)c1ccc([N+](=O)[O-])cc1 | 0.79%
Cc1c(C(=O)C(=O)N2CCCC2)c2ccccc2n1C | -1.62%
COc1ccc(C(=O)N2CCc3c(nc(C)[nH]c3=O)C2)cc1Cn1nc(C)cc1C | 4.03%
CCOc1cccc2c1N[C@@H](c1ccc(C(=O)O)cc1)[C@H]1CC=C[C@@H]21 | 65.3% (active)
C/C(=N\N=C1\NC(=O)CC(C(=O)Nc2cccc(C(=O)O)c2)S1)c1ccccc1 (stereo unspecified) | 7.7%
CCOc1cccc(/C=N/NC(=S)NCCN2CCOCC2)c1O | 63.2% (active)
O=c1c2ccccc2nc(-c2ccc(Cl)cc2)n1CCCCOc1ccccc1F | -6.63%
Cc1ccccc1C(=O)Nc1ccc(S(=O)(=O)NCc2ccccc2)cc1 | 5.75%
